Test results published in PubChem BioAssay AID1259339 (Broad Institute, 2017).
The source made the active and inactive calls.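 Rule for the calls: active = fitted AC50 no higher than ten times the top tested dose (cut at about 90 µM in these data); inconclusive = flat curve with 30 to 70% signal loss, or bad fit; inactive = AC50 beyond ten times the top dose.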

Assay: TruHit bead signal quenchers or artefacts – biochemical, TruHit kit, artefact control, dose response (AID 1259339)
Settings: TruHit alphaLISA kit signal interference counterscreen; series mostly up to 80 µM; activity change, negative = signal loss: at the top concentration

SMILES | activity change, negative = signal loss | AC50
CCc1nc(OCc2ccco2)c2sc3nc4c(cc3c2n1)COC(C)(C)C4 | -54% (inactive) | –
NC(=O)C1(N2CCCCC2)CCN(c2ncc(NC(=O)c3ccccc3)cc2C(=O)O)CC1 | -2.77% (inactive) | –
Nc1ccc(-c2cccc(CN3CCCC3)c2)cc1 | -10.3% (inactive) | –
O=C(CN1CCOC1=O)N1CCC2(CCC(=O)N(CCCn3ccnc3)C2)CC1 | -4.31% (inactive) | –
COc1ccc(-c2ccc(CCC(=O)O)o2)cc1 | -15.3% (inactive) | –
Cc1ccc(C(=O)Nc2ccc(N3CCC(C(N)=O)(N4CCCCC4)CC3)c(C(=O)O)c2)cc1 | -6.04% (inactive) | –
O=C(NCCCN1CCOCC1)c1cc(-c2ccco2)nc2ccccc12 | – | 27.5 µM (active)
O=C(COC(=O)CCC(=O)c1cccs1)NCc1ccco1 | 17.4% (inactive) | –
c1coc(-c2cn3ccc4ccccc4c3n2)c1 | – | 81.7 µM (active)
O=C1C=C(c2ccccc2)Nc2ccccc2N1 | 4.78% (inactive) | –
CCCN1CCCn2nc(CNC(=O)[C@H]3CC[C@@H](N)C3)cc2C1 | -21.6% (inactive) | –
NC(=O)C1(N2CCCCC2)CCN(c2ncc(NC(=O)c3cccs3)cc2C(=O)O)CC1 | 3.86% (inactive) | –
CC(C)(C)c1ccc(-c2nc(C#N)c(NCc3ccncc3)o2)cc1 | – | 22.1 µM (active)
O=C1CS/C(=N\N=C\c2ccco2)N1c1ccccc1 | – | 30.8 µM (active)
CCCN1CCCn2nc(CNC(=O)[C@@H](N)Cc3ccc(O)cc3)cc2C1 | -11.3% (inactive) | –
O=C(Cc1ccc(S(=O)(=O)N2CCOCC2)s1)Nc1nc2c(s1)CCCC2 | – | 29.2 µM (active)
O=C(Nc1nc(-c2ccco2)c(-c2ccco2)s1)C1CCC1 | – | 4.55 µM (active)
CCCc1oc(C(=O)O)cc1CN | 16% (inactive) | –

SMILES | activity change, negative = signal loss | AC50
Cc1ccc(C(=O)Nc2cnc(N3CCC(C(N)=O)(N4CCCCC4)CC3)c(C(=O)O)c2)cc1 | -47.3% (inactive) | –
O=S(=O)(c1ccc2nc(-c3ccco3)c(-c3ccco3)nc2c1)N1CCOCC1 | – | 26.8 µM (active)
O=C(O)c1ccccc1/C=N/NC(=O)c1cc(-c2ccco2)nc2ccccc12 | – | 36 µM (active)
CC1CCN(c2nc(-c3ccco3)c3c(c2C#N)CC(C)(C)OC3)CC1 | – | 33.5 µM (active)
COc1ccc(NC(=O)c2nc(Nc3ccccc3)c3ccccc3n2)cc1 | -15.3% (inactive) | –
CCOc1ccccc1NC(=O)N1CCCC(c2nccn2CCOC)C1 (stereo unspecified) | -7.56% (inactive) | –
Cc1nc(C)c(C(=O)Nc2ncc([N+](=O)[O-])s2)o1 | – | 40.7 µM (active)
Cc1cccc(Nc2nc(C(=O)Nc3cc(F)ccc3F)nc3ccccc23)c1 | -0.625% (inactive) | –
O=C(COC(=O)c1ccc(S(=O)(=O)NCc2ccco2)cc1)Nc1ccc(Cl)cn1 | – | > 160 µM (inactive)
O=S(=O)(Nc1nc2ccc(S(=O)(=O)N3CCCCC3)cc2s1)c1ccccc1 | – | 76.8 µM (active)
COc1ccc2nc(-c3ccco3)c(-c3ccco3)nc2c1 | – | 35.1 µM (active)
Cc1ccc(N2NC(c3ccc(Br)cc3)=CCC2=O)cc1 | – | 66.7 µM (active)
O=[N+]([O-])c1cccc(-c2nnc3ccc4ccccc4n23)c1 | -15% (inactive) | –
O=C(Nc1ccc2oc(-c3ccncc3)nc2c1)c1ccc2c(c1)OCCO2 | 2.45% (inactive) | –
O=C(COc1cccnc1[N+](=O)[O-])c1ccc(Cl)s1 | – | 23.2 µM (active)
O=C(Nc1ccc2oc(-c3ccncc3)nc2c1)c1ccc2c(c1)OCO2 | -13% (inactive) | –
COCCC(=O)N1CCCC2(CCN(CCN3CCCC3)C2=O)C1 (stereo unspecified) | 15.8% (inactive) | –
O=C(Nc1nnc(-c2ccco2)s1)c1ccccc1 | 12.7% (inactive) | –
